Where “and” joins values, the source holds several entries; their conditions need not be identical. Identical values can stand only once. Calls of active or inactive are those of the source.
Experiments:
[1] = small molecules captured by biotinylated probe aFSTL3 – biochemical, small-molecule microarray, fluorescence 635/667, stem cell growth factor project, primary screen (AID 1064); details: higher = more signal;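 also: measures binding of the biotinylated anti-FSTL3 antibody to printed compounds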
[2] = binders from COS7 lysate, DM2A8 probe, primary screen, torsin A project, cell lysate, small-molecule microarray, fluorescence 635/667 (AID 1065); details: higher = more signal, COS7 lysate expressing mutant human TOR1A
[3] = small molecules captured by biotinylated probe aFGF2 – biochemical, small-molecule microarray, fluorescence 635/667, stem cell growth factor project, primary screen (AID 1067); details: higher = more signal;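 also: measures binding of biotinylated aFGF2 protein to printed compounds on slides; z-score merges feature fluorescence and signal-to-noise across triplicate slides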
[4] = small molecules captured by biotinylated probe aFGF10 – biochemical, small-molecule microarray, fluorescence 635/667, stem cell growth factor project, primary screen (AID 1071); details: higher = more signal;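 also: score merges 667 nm spot intensity and signal to noise from triplicate slides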
[5] = molecular target: Neurogenic locus notch homolog protein 2 (Homo sapiens) (UniProt Q04721); test: small molecules binding Notch2 protein – biochemical, small-molecule microarray, 635 nm fluorescence, stem cell growth factors, primary screen (AID 1073); details: higher = more signal
Neurogenic locus notch homolog protein 2 (Homo sapiens), sequence (Q04721 whole entry, looked up, canonical isoform): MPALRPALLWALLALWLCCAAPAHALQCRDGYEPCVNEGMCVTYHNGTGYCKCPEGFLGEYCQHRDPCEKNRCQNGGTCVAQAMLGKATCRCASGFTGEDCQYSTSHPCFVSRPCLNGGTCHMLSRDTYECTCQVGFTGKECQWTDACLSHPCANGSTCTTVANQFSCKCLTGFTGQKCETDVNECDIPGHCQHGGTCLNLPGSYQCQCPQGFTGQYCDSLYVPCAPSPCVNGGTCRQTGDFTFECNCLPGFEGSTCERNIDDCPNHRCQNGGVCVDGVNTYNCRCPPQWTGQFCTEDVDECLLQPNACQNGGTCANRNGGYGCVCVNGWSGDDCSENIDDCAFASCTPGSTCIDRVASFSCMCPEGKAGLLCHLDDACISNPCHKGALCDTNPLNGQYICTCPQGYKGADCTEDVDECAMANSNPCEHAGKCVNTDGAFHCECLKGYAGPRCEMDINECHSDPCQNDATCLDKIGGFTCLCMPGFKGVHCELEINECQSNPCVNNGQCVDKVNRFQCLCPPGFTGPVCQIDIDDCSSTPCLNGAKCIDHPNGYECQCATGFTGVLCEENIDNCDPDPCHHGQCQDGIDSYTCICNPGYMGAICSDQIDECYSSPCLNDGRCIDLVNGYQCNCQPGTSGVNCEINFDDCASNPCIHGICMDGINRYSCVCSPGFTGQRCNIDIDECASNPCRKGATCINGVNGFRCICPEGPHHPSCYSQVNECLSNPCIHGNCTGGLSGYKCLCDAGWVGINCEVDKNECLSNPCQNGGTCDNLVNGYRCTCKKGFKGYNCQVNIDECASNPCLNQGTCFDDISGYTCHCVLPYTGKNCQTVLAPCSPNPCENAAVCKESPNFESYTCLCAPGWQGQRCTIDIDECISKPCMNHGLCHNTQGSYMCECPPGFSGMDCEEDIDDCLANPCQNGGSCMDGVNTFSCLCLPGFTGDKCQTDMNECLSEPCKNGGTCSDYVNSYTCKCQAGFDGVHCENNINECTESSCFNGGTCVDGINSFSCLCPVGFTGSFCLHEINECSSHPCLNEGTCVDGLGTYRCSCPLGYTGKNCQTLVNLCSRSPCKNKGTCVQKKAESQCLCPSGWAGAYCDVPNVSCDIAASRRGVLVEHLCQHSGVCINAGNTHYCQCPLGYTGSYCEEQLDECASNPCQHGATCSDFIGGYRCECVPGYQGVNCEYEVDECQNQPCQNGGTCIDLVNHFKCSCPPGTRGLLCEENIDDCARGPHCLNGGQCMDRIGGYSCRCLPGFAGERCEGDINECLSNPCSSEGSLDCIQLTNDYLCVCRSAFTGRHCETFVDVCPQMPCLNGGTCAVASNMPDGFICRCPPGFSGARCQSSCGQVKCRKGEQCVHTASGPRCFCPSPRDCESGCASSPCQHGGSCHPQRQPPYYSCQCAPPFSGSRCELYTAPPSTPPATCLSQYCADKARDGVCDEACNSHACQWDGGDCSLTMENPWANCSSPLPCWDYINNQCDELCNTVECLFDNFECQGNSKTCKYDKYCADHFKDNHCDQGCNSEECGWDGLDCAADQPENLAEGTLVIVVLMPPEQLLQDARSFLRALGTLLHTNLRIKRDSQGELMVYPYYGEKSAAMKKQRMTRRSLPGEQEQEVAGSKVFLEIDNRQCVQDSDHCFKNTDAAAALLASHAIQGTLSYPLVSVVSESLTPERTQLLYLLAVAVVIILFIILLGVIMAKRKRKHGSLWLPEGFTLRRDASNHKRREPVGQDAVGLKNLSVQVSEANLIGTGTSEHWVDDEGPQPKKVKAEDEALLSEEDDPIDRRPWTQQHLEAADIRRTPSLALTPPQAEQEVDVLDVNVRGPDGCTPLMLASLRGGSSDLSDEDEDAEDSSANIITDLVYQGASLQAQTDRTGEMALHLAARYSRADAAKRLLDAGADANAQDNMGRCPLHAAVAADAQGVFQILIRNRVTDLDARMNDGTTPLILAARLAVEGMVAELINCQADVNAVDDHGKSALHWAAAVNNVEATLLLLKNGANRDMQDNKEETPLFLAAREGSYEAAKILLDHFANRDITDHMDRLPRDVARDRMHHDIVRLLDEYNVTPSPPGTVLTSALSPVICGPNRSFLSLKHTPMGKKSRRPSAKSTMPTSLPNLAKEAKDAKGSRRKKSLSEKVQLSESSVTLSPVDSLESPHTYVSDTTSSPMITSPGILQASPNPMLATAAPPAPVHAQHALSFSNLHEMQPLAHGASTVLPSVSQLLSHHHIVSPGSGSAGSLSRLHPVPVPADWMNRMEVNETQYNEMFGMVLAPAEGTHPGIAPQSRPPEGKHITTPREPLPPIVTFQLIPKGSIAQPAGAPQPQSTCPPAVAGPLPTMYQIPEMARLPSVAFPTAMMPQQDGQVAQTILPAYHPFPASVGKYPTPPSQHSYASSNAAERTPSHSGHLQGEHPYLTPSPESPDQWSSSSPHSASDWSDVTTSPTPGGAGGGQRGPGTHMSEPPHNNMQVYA

[6] = molecular target: Pro-neuregulin-1, membrane-bound isoform (Homo sapiens) (UniProt Q02297); test: small molecules binding neuregulin-1 protein – biochemical, small-molecule microarray, fluorescence 635/667, psychiatric disease protein project, primary screen (AID 1075); details: NRG1 binding, 635 nm fluorescence, higher = more signal;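 also: score combines 667 nm spot fluorescence with signal to noise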
[7] = test system: Neuregulin-1 EGF-like domain; test: small molecules binding NRG1 EGF domain – biochemical, small-molecule microarray, 635 nm fluorescence, primary screen (AID 1081); details: higher = more signal;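 also: binding of the protein to compounds printed on small-molecule microarray slides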
[8] = FRG1 expression reporter modulators in myotubes – cell-based, C2C12 myotubes, firefly/Renilla luciferase, luminescence, FRG1 inhibition for FSHD, primary screen (AID 1084); details: FRG1 promoter luciferase, higher = more signal, called active from +8 up or from −8 down
[9] = small molecules captured by biotinylated probe aFST – biochemical, small-molecule microarray, fluorescence 635/667, stem cell growth factor project, primary screen (AID 1086); details: higher = more signal;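 also: score merges 667 nm fluorescence with signal-to-noise of each printed compound spot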
[10] = binders of probe aHhip on microarray, primary screen, stem cell growth factor project, biochemical, small-molecule microarray, fluorescence 635/667 (AID 1087); details: higher = more signal;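 also: score merges spot fluorescence at 667nm with spot signal to noise ratio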
[11] = test system: PRMT1 (protein arginine N-methyltransferase 1); test: small molecules binding arginine methyltransferase PRMT1 – biochemical, small-molecule microarray, 635 nm fluorescence, primary screen (AID 1088); details: higher = more signal;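 also: binding of Prmt1 protein to compounds spotted on small-molecule microarray slides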
[12] = growth effects on S. cerevisiae YJM789 – YJM789 clinical isolate, OD600, 24 h, basal, primary screen (AID 1089); details: higher = more signal, called active from +8 up or from −8 down;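 also: growth of clinical yeast isolate S. cerevisiae YJM 789 seeded 1000 cells per well; test concentration not given here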
[13] = S. pombe growth modifiers, basal conditions – strain 972, OD600, 24 h, no modulator, primary screen (AID 1090);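 also: basal condition with compound alone and no growth modifier present; test concentration not given here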; details: S. pombe 972 growth, higher = more signal, called active from +8 up or from −8 down
[14] = budding yeast growth modifiers under rapamycin – strain BY4716, OD600, 96 h, primary screen (AID 1091); also: test concentration not given here; details: S. cerevisiae BY4716 + rapamycin, higher = more signal, called active from +8 up or from −8 down
[15] = molecular target: Torsin-1A-interacting protein 2 (Homo sapiens) (UniProt Q8NFQ8); test: small molecules binding lysate-expressed LULL1 – cell lysate, human LULL1 lysate, 635/667 nm fluorescence, primary screen (AID 1092); details: small-molecule microarray, hLULL1 lysate binding, 635 nm fluorescence; higher = more signal;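 also: probe is lysate of COS7 cells overexpressing human LULL1; score merges per-feature 667 nm fluorescence with signal-to-noise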
[16] = optical density change of DRC41 E. coli – strain DRC41, OD650, 24 h, E. coli filamentation project, primary screen (AID 1093);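 also: MC1000 strain lacking acrAB efflux and sulA so SOS filamentation is blocked; test concentration not given here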; details: E. coli DRC41 growth, higher = more signal, called active from +8 up or from −8 down
[17] = probe aLefty2 binding to arrayed compounds – biochemical, biotinylated probe, 635/667 nm fluorescence, primary screen (AID 1094); details: small-molecule microarray, higher = more signal;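 also: score merges spot fluorescence near 667 nm with spot signal-to-noise ratio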
[18] = test system: Noggin (protein binding on small-molecule microarray); test: small molecules binding Noggin protein – biochemical, 635/667 nm fluorescence, primary screen (AID 1095); details: 635 nm fluorescence, higher = more signal;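 also: score merges 667 nm feature fluorescence with signal to noise over triplicate slides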
[19] = molecular target: Neurogenic locus notch homolog protein 3 (Homo sapiens) (UniProt Q9UM47); test: small molecules binding NOTCH3 protein – biochemical, 635/667 nm fluorescence, primary screen (AID 1096); details: small-molecule microarray, 635 nm fluorescence, higher = more signal
Neurogenic locus notch homolog protein 3 (Homo sapiens), sequence (Q9UM47 whole entry, looked up): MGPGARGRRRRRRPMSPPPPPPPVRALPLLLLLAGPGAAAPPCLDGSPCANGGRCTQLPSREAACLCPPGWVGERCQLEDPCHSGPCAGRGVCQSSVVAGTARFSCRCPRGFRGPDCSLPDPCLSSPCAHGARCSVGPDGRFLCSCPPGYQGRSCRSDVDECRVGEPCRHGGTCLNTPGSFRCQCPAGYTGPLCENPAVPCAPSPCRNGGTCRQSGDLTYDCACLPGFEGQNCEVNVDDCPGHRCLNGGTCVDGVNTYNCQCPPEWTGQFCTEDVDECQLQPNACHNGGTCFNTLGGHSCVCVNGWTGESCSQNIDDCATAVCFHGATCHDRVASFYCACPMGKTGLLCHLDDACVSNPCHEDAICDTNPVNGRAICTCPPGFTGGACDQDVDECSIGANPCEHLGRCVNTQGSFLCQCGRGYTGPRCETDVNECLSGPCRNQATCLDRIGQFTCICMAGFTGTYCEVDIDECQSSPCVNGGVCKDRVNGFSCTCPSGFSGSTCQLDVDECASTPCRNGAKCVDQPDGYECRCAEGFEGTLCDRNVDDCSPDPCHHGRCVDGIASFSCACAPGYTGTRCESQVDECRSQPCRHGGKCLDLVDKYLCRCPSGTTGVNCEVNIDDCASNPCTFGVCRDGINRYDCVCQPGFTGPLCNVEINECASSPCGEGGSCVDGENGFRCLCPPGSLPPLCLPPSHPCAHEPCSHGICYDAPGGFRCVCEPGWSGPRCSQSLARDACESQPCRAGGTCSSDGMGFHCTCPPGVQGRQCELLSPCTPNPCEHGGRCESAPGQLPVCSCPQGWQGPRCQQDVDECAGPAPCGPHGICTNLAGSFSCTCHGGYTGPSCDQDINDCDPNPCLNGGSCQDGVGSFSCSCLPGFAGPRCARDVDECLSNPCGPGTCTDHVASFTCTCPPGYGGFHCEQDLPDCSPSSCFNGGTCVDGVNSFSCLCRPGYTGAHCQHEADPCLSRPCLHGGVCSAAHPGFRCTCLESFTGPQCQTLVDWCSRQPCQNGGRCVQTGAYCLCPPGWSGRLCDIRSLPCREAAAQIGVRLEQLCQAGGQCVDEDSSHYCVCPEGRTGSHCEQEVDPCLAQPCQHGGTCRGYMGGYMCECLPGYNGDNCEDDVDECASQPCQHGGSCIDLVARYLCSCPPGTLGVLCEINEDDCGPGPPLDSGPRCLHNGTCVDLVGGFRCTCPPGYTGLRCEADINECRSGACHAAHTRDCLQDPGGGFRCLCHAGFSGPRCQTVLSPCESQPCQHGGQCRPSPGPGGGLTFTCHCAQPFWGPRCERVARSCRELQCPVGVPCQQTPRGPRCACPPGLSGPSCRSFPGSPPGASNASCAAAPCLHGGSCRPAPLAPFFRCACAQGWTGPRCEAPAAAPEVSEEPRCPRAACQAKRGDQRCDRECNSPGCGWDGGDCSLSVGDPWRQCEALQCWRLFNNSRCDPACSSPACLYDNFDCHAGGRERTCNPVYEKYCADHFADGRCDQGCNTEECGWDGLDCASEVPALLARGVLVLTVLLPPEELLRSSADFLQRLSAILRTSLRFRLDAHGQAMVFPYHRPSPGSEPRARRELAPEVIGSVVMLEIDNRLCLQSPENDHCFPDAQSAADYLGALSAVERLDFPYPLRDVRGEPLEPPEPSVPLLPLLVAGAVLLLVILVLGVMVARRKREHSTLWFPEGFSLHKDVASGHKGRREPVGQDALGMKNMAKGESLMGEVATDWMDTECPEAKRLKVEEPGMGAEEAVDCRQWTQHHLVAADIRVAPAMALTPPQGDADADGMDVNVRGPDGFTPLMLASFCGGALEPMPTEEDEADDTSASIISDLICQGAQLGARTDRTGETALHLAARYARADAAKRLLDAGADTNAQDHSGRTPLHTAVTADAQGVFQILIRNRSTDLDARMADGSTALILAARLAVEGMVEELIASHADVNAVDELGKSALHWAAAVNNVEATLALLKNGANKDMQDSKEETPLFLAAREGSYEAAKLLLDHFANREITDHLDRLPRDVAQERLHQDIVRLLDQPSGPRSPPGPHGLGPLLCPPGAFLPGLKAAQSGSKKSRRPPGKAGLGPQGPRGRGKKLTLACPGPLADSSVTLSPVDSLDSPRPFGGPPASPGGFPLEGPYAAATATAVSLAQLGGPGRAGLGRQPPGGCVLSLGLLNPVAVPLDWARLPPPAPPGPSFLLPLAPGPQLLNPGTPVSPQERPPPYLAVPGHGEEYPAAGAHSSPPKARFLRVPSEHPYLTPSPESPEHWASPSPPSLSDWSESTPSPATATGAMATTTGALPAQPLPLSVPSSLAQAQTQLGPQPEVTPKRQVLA

[20] = probe aEGFR binding to arrayed compounds – biochemical, biotinylated probe, 635/667 nm fluorescence, primary screen (AID 1097); details: small-molecule microarray, higher = more signal;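 also: probe is a biotinylated anti-EGFR antibody binding compounds printed on slides; score combines fluorescence near 667 nm and signal to noise of each spot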

| Compound | composite z-score [1] | composite z-score [2] | composite z-score [3] | composite z-score [4] | composite z-score [5] | composite z-score [6] | composite z-score [7] | z-score [8] | composite z-score [9] | composite z-score [10] | composite z-score [11] | z-score [12] | z-score [13] | z-score [14] | composite z-score [15] | z-score [16] | composite z-score [17] | composite z-score [18] | composite z-score [19] | composite z-score [20] |
| --- | --- | --- | --- | --- | --- | --- | --- | --- | --- | --- | --- | --- | --- | --- | --- | --- | --- | --- | --- | --- |
| CC(CO)N1C(=O)[C@@H]2C3C(=O)OCCC=C[C@H]3OC23C=CCN(C(C)(C)C)C(=O)[C@@H]13 (stereo not given in full) | 0.589 and 0.169 | -0.848 and -0.0168 | -0.158 and -0.0296 | -0.884 and 0.546 | -1.01 and 0.13 | -0.551 and 0.91 | 0.369 and 1.41 | 0.714 (inactive) and 0.355 (inactive) | -0.547 and -0.0366 | -0.134 and 0.0749 | -0.577 and 0.254 | 0.581 (inactive) and -1.45 (inactive) | 0.605 (inactive) and -0.779 (inactive) | 0.819 (inactive) and -0.544 (inactive) | -0.326 and 2.17 | -0.586 (inactive) and -0.513 (inactive) | -0.176 and 0.0028 | -0.808 and 0.16 | -0.431 and 0.289 | -0.295 and -0.117 |
| CO[C@@H]1COC(=O)[C@H](Cc2ccccc2)NC(=O)CC=C[C@@H](C)[C@H](OC)COC(=O)[C@@H](C)NC(=O)CC=C[C@H]1C | -0.501 and -1.33 | 1.23 and 0.603 | -0.132 and -0.168 | 0.0044 and 0.401 | -0.223 and -0.012 | -0.258 and -0.159 | 0.383 and 0.284 | 0.361 (inactive) and -0.178 (inactive) | 0.409 and -0.084 | 0.154 and -0.271 | 1.53 and 1.15 | -0.706 (inactive) and -0.356 (inactive) | -1.71 (inactive) and -1.2 (inactive) | -0.916 (inactive) and -0.753 (inactive) | 0.469 and -0.0887 | -0.0559 (inactive) and 0.361 (inactive) | -0.217 and -0.393 | 1.45 and 1.06 | 1.07 and 0.862 | -0.0616 and -0.0438 |
| CC(CO)N1C(=O)[C@@H]2C3C(=O)OCCC=C[C@H]3OC23C=CCN(Cc2ccccc2)C(=O)[C@@H]13 (stereo not given in full) | 0.144 and 0.708 | 1.03 and -0.0188 | -0.162 and -0.111 | -0.691 and 0.0659 | -1.24 and -0.565 | -0.852 and 1.22 | 1.08 and 0.738 | 0.587 (inactive) and 0.0791 (inactive) | -0.41 and -0.455 | -0.236 and -0.34 | -0.477 and -0.385 | 0.814 (inactive) and -0.448 (inactive) | -0.326 (inactive) and -1.08 (inactive) | 1.53 (inactive) and -0.42 (inactive) | 1.16 and 0.0845 | 1.3 (inactive) and 1.67 (inactive) | -0.0216 and -0.0449 | -1.05 and -0.529 | -0.36 and -0.377 | -0.196 and -0.221 |
| C=CCN(C(=O)C(c1cccs1)N(CCOCCO)C(=O)/C=C\C(=O)O)C(C)(C)C (stereo not given) | 0.982 and 1.01 | -0.718 and -0.131 | -0.228 and -0.192 | -0.708 and -0.376 | -1.28 and -1.44 | -0.395 and -0.988 | 0.484 and 0.745 | -0.0773 (inactive) and -0.143 (inactive) | -0.78 and -1.06 | -0.277 and -0.169 | -1.16 and -0.597 | 0.592 (inactive) and 0.385 (inactive) | -1.35 (inactive) and -0.863 (inactive) | 0.103 (inactive) and 0.0577 (inactive) | -2.06 and 0.15 | 1.41 (inactive) and 0.711 (inactive) | -0.0674 and -0.167 | -1.85 and -2.31 | -1.9 and -0.936 | -0.277 and -0.339 |
| C=CCN(CCCC)C(=O)C(c1cccs1)N(C(=O)/C=C\C(=O)O)c1c(Cl)cccc1CO (stereo not given) | 1.46 and 0.323 | -1.19 and -0.707 | -0.288 and -0.203 | -1.27 and -1.8 | -1.97 and -1.39 | -1.26 and -0.533 | -0.751 and 0.176 | -0.165 (inactive) and -0.332 (inactive) | -1.94 and -0.684 | 0.679 and -0.409 | -0.663 and -0.538 | 0.135 (inactive) and 0.537 (inactive) | -0.266 (inactive) and 1.12 (inactive) | -0.548 (inactive) and -0.522 (inactive) | 0.376 and 0.744 | 0.224 (inactive) and -0.174 (inactive) | 0.148 and -0.235 | -1.97 and -2.53 | -2.02 and -1.33 | -0.451 and -0.328 |
| CO[C@@H]1COC(=O)CC=C[C@H](C)COC(=O)[C@H](C)NC(=O)CC=C[C@H]1C | -0.563 | 1.75 | -0.203 | 0.126 | 0.269 | -0.557 | -0.139 | -0.87 (inactive) | -0.118 | 0.0505 | 1.38 | 1.19 (inactive) | 1.04 (inactive) | 1.25 (inactive) | -0.654 | 0.18 (inactive) | -0.235 | 1.68 | 0.438 | -0.157 |
| C=CCN(CCCC)C(=O)C(c1cccs1)N(CCOCCO)C(=O)/C=C\C(=O)O (stereo not given) | 0.673 and -0.0069 | 0.878 and 0.902 | -0.208 and -0.23 | -1.36 and 0.428 | -1.8 and -0.746 | 1.34 and 0.823 | 0.903 and 0.941 | -1.65 (inactive) and -0.784 (inactive) | -0.496 and -0.114 | -0.134 and -0.236 | -1.08 and 0.596 | -1.98 (inactive) and -1.34 (inactive) | -0.745 (inactive) and -0.342 (inactive) | -0.604 (inactive) and -0.397 (inactive) | 0.657 and 2.51 | 1.02 (inactive) and 1.45 (inactive) | -0.145 and -0.139 | -1.73 and -0.798 | -0.852 and -0.503 | -0.236 and -0.148 |

Source: PubChem BioAssay
